# Measurements from the supplement of paper PMC8728848.
# About 410 targets per protein were measured; listed, in parts, are those with the strongest signals and a random draw of the rest.
# B1: M6PR (Bos taurus), P11456 (protein)
# chain: MMSPLHSSWRTGLLLLLLFSVAVRESWQTEEKTCDLVGEKGKESEKELALLKRLTPLFNKSFESTVGQSPDMYSYVFRVCREAGNHSSGAGLVQINKSNGKETVVGRFNETQIFNGSNWIMLIYKGGDEYDNHCGREQRRAVVMISCNRHTLADNFN
# Assays:
# Assay in all cases: glycan array binding signal (z-score within array); higher = stronger binding
# Settings in all cases: glycan notation: IUPAC condensed, linker removed
# [1] = molecular target: Fuc(a1-2)Gal(b1-3)GalNAc(b1-4)[Neu5Ac(a2-3)]Gal(b1-4)Glc
# Outline: (§1)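 Glycan array binding is given as a within-array Z-score, which can be read as non-binding when negative. The arrays, 3228 of them, came from the Consortium for Functional Glycomics database and were retained only where the protein sequence was available. Z-scores were averaged across arrays of the same protein sequence at different concentrations or buffers and across linkers.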
# [2] = molecular target: Fuc(a1-2)[Gal(a1-3)]Gal(b1-3)GlcNAc
# Outline: as §1
# [3] = molecular target: Fuc(a1-2)[GalNAc(a1-4)]Gal(b1-4)GlcNAc
# Outline: as §1
# Fuc(a1-4)GlcNAc = molecular target: Fuc(a1-4)GlcNAc
# Outline: as §1
# Gal(a1-3)Gal(b1-4)GlcNAc = molecular target: Gal(a1-3)Gal(b1-4)GlcNAc
# Outline: as §1
# [4] = molecular target: Gal(b1-3)[Fuc(a1-4)]GlcNAc
# Outline: as §1
# [5] = molecular target: Gal(b1-3)[Fuc(a1-4)]GlcNAc(b1-3)Gal(b1-4)[Fuc(a1-3)]GlcNAc
# Outline: as §1
# Gal3S(b1-3)GalNAc = molecular target: Gal3S(b1-3)GalNAc
# Outline: as §1
# GalNAc(a1-3)Gal = molecular target: GalNAc(a1-3)Gal
# Outline: as §1
# GalNAc(a1-3)GalNAc = molecular target: GalNAc(a1-3)GalNAc
# Outline: as §1
# [6] = molecular target: GalNAc(b1-3)Gal(a1-4)Gal(b1-4)GlcNAc
# Outline: as §1
# GlcA(b1-6)Gal = molecular target: GlcA(b1-6)Gal
# Outline: as §1
# GlcNAc(b1-3)Gal(b1-4)Glc = molecular target: GlcNAc(b1-3)Gal(b1-4)Glc
# Outline: as §1
# Man(a1-2)Man(a1-3)Man = molecular target: Man(a1-2)Man(a1-3)Man
# Outline: as §1
# [7] = molecular target: Man(a1-2)Man(a1-3)[Man(a1-2)Man(a1-6)]Man(a1-6)[Man(a1-3)[Man(a1-6)]Man(a1-6)]Man(b1-4)GlcNAc(b1-4)GlcNAc
# Outline: as §1
# [8] = molecular target: Neu5Ac(a2-3)Gal(b1-3)[Neu5Ac(a2-3)Gal(b1-4)]GlcNAc
# Outline: as §1
# [9] = molecular target: Neu5Ac(a2-3)Gal(b1-4)GlcNAc(b1-3)Gal(b1-4)GlcNAc(b1-3)Gal(b1-4)GlcNAc
# Outline: as §1
# [10] = molecular target: Neu5Ac(a2-3)Gal(b1-4)GlcNAc6S
# Outline: as §1
# [11] = molecular target: Neu5Ac(a2-3)Gal(b1-4)[Fuc(a1-3)]GlcNAc(b1-3)Gal(b1-4)GlcNAc
# Outline: as §1
# [12] = molecular target: Neu5Ac(a2-6)Gal(b1-4)GlcNAc(b1-2)Man(a1-3)[Neu5Ac(a2-6)Gal(b1-4)GlcNAc(b1-2)Man(a1-6)]Man(b1-4)GlcNAc(b1-4)GlcNAc
# Outline: as §1
# [13] = molecular target: Neu5Ac(a2-6)GalNAc(b1-4)GlcNAc
# Outline: as §1
# [14] = molecular target: Neu5Gc(a2-3)Gal(b1-3)[Fuc(a1-4)]GlcNAc
# Outline: as §1
# Neu5Gc(a2-3)Gal(b1-4)Glc = molecular target: Neu5Gc(a2-3)Gal(b1-4)Glc
# Outline: as §1
# Neu5Gc(a2-6)GalNAc = molecular target: Neu5Gc(a2-6)GalNAc
# Outline: as §1
binder,measurement,setting,value
B1,glycan array binding signal (z-score),[1],2.76
same,glycan array binding signal (z-score),[2],-0.012
same,glycan array binding signal (z-score),[3],-0.255
same,glycan array binding signal (z-score),Fuc(a1-4)GlcNAc,-0.026
same,glycan array binding signal (z-score),Gal(a1-3)Gal(b1-4)GlcNAc,-0.036
same,glycan array binding signal (z-score),[4],-0.132
same,glycan array binding signal (z-score),[5],0.169
same,glycan array binding signal (z-score),Gal3S(b1-3)GalNAc,-0.095
same,glycan array binding signal (z-score),GalNAc(a1-3)Gal,1.42
same,glycan array binding signal (z-score),GalNAc(a1-3)GalNAc,0.045
same,glycan array binding signal (z-score),[6],0.285
same,glycan array binding signal (z-score),GlcA(b1-6)Gal,-0.256
same,glycan array binding signal (z-score),GlcNAc(b1-3)Gal(b1-4)Glc,1.12
same,glycan array binding signal (z-score),Man(a1-2)Man(a1-3)Man,-0.287
same,glycan array binding signal (z-score),[7],3.23
same,glycan array binding signal (z-score),[8],-0.269
same,glycan array binding signal (z-score),[9],-0.446
same,glycan array binding signal (z-score),[10],-0.267
same,glycan array binding signal (z-score),[11],0.517
same,glycan array binding signal (z-score),[12],-0.279
same,glycan array binding signal (z-score),[13],0.219
same,glycan array binding signal (z-score),[14],-0.343
same,glycan array binding signal (z-score),Neu5Gc(a2-3)Gal(b1-4)Glc,-0.187
same,glycan array binding signal (z-score),Neu5Gc(a2-6)GalNAc,1.03
